Test results as given in PubChem BioAssay AID1159580 (chemical genetic matrix, 2015).
Screen size: about 5,500 compounds; about 2,000 (36%) were called active. About 18% were inconclusive and are not listed. Rule as the data show it: active = normalized growth mostly below about 0.91 (no sharp cut-off); inconclusive = no clear call, values can overlap the other calls; inactive = mostly above about 0.92. The list shows a part of the results.

Experiment: chemical genetic growth profiling, strain panel (AID 1159580);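 also: tested at 20 µM; growth read once vehicle control cultures reached saturation at 30 °C; 1 = growth at the plate median or of vehicle wells; lower values mean less growth of the strain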
Settings: S. cerevisiae deletion strains, growth OD

Measured: normalized growth

COc1cc2c(cc1OC)-c1c(oc3cc(O)cc(O)c3c1=O)CO2
inactive: locus YAL021C, strain ccr4, active compounds read low 1.02 | locus YAL026C, strain drs2, active compounds read low 1.01 | locus YAL030W, strain snc1, active compounds read low 1.01 | locus YBL061C, strain skt5, active compounds read low 1.01 | locus YBR009C, strain hhf1, active compounds read low 1.02 | locus YBR023C, strain chs3, active compounds read low 1.02 | locus YBR171W, strain sec66, active compounds read low 1.03 | locus YBR231C, strain swc5, active compounds read low 1.02 | locus YBR279W, strain paf1, active compounds read low 1.02 | locus YCL011C, strain gbp2, active compounds read low 1.01 | locus YCL016C, strain dcc1, active compounds read low 1.02 | locus YCL061C, strain MRC1, active compounds read low 1.01 | locus YCL069W, strain vba3, active compounds read low 1.01 | locus YCR088W, strain abp1, active compounds read low 1.02 | locus YDL005C, strain med2, active compounds read low 1.04 | locus YDL040C, strain nat1, active compounds read low 1.01 | locus YDR001C, strain nth1, active compounds read low 1.01 | locus YDR069C, strain doa4, active compounds read low 1.02 | locus YDR137W, strain rgp1, active compounds read low 1 | locus YDR159W, strain sac3, active compounds read low 1.04 | locus YDR195W, strain ref2 1.04 | locus YDR297W, strain sur2, active compounds read low 1.02 | locus YDR334W, strain swr1, active compounds read low 1.01 | locus YDR335W, strain msn5, active compounds read low 1.03 | locus YDR392W, strain spt3, active compounds read low 1.01 | locus YEL003W, strain gim4, active compounds read low 1.02 | locus YEL037C, strain rad23, active compounds read low 1.01 | locus YEL061C, strain CIN8 (second series), active compounds read low 1.01 | locus YER015W, strain faa2, active compounds read low 1.02 | locus YER016W, strain bim1, active compounds read low 1.01 | locus YER111C, strain swi4, active compounds read low 1.03 | locus YER155C, strain BEM2 (second series), active compounds read low 1.03 | locus YFR010W, strain ubp6, active compounds read low 1.02 | locus YGL167C, strain pmr1, active compounds read low 1.02 | locus YGL173C, strain kem1, active compounds read low 1.03 | locus YGL227W, strain vid30, active compounds read low 1.03 | locus YGL240W, strain doc1, active compounds read low 1.02 | locus YGL253W, strain hxk2, active compounds read low 1.02 | locus YHR013C, strain ard1, active compounds read low 1.01 | locus YHR027C, strain rpn1, active compounds read low 1.03 | locus YHR030C, strain SLT2, active compounds read low 1.05 | locus YHR079C, strain IRE1, active compounds read low 1.04 | locus YHR142W, strain chs7, active compounds read low 1.01 | locus YJL092W, strain hpr5, active compounds read low 1.02 | locus YJL095W, strain BCK1 (second series), active compounds read low 1.01 | locus YJL095W, strain BCK1, active compounds read low 1.05 | locus YJL115W, strain asf1, active compounds read low 1.01 | locus YJL129C, strain trk1, active compounds read low 1.03 | locus YJL154C, strain vps35, active compounds read low 1.02 | locus YJL164C, strain tpk1, active compounds read low 0.995 | locus YJL166W, strain qcr8, active compounds read low 1.01 | locus YJL187C, strain SWE1, active compounds read low 1.02 | locus YJR066W, strain TOR1, active compounds read low 0.999 | locus YKL160W, strain elf1, active compounds read low 1.02 | locus YKR026C, strain gcn3, active compounds read low 1.02 | locus YKR091W, strain srl3, active compounds read low 1.02 | locus YLL001W, strain dnm1, active compounds read low 1.02 | locus YLL026W, active compounds read low 1.01 | locus YLL041C, strain sdh2, active compounds read low 0.973 | locus YLR027C, strain aat2, active compounds read low 1.01 | locus YLR113W, strain HOG1, active compounds read low 1.08 | locus YLR221C, strain rsa3, active compounds read low 1.02 | locus YLR258W, strain gsy2, active compounds read low 1.02 | locus YLR262C, strain YPT6 (second series), active compounds read low 1.01 | locus YLR320W, strain mms22, active compounds read low 1.03 | locus YLR342W, strain FKS1, active compounds read low 1.02 | locus YLR357W, strain rsc2, active compounds read low 1.01 | locus YLR370C, strain arc18, active compounds read low 1.02 | locus YLR384C, strain iki3, active compounds read low 1.03 | locus YML120C, strain ndi1, active compounds read low 1.01 | locus YMR058W, strain fet3, active compounds read low 1.02 | locus YMR125W, strain sto1, active compounds read low 1.02 | locus YMR129W, active compounds read low 1.02 | locus YMR205C, strain PFK2, active compounds read low 1.02 | locus YMR231W, strain pep5, active compounds read low 1.02 | locus YNL071W, strain lat1, active compounds read low 1.01 | locus YNL183C, strain NPR1, active compounds read low 0.988 | locus YNL209W, strain ssb2, active compounds read low 1.02 | locus YNL248C, strain rpa49, active compounds read low 1.02 | locus YNL322C, strain KRE1 (second series), active compounds read low 1.02 | locus YNR049C, strain mso1, active compounds read low 1.02 | locus YOR001W, strain rrp6, active compounds read low 1.04 | locus YOR070C, strain gyp1, active compounds read low 1.02 | locus YOR080W, strain dia2, active compounds read low 1.02 | locus YOR083W, strain WHI5, active compounds read low 1 | locus YOR106W, strain vam3, active compounds read low 1.05 | locus YOR231W, strain MKK1, active compounds read low 1.05 | locus YOR265W, strain rbl2, active compounds read low 1.01 | locus YOR270C, strain vph1, active compounds read low 1.02 | locus YOR290C, strain snf2, active compounds read low 1.02 | locus YPL051W, strain arl3, active compounds read low 1 | locus YPL078C, strain atp4, active compounds read low 1.02 | locus YPL106C, strain sse1, active compounds read low 1.02 | locus YPL240C, strain hsp82, active compounds read low 1.02 | locus YPL256C, strain CLN2, active compounds read low 1.05
